We go through 16 compounds from ChEMBL document CHEMBL3433997, “St. Jude Leishmania screening dataset” (2016).

Broadly, the inhibition is the drop in the measured response relative to a control, in per cent.

What all share (type): functional
Assay [1] addresses Solute carrier family 2, facilitated glucose transporter member 1 (Homo sapiens) (UniProt P11166). In words: ST_JUDE_LEISH: Cytotoxicity at 2uM final concentration against transgenic Leishmania Mexicana promastigotes LmGLUT1 that are glucose transport deficient and complemented with the human glucose transporter GLUT1. Activity is measured by DNA content using SYBR green in vitro.

The target in assay [2] is Hexose transporter 1 (Plasmodium falciparum) (UniProt O97467). In words: ST_JUDE_LEISH: Cytotoxicity at 2uM final concentration against transgenic Leishmania Mexicana promastigotes LmPfHT that are glucose transport deficient and complemented with the Plasmodium falciparum hexose transporter. Activity is measured by DNA content using SYBR green in vitro.
The target of assay [3] is Glucose transporter (Leishmania mexicana) (UniProt O61059). Nature of the assay: ST_JUDE_LEISH: Cytotoxicity at 2uM final concentration against transgenic Leishmania Mexicana promastigotes LmGT2 that are glucose transport deficient and complemented with the L. Mexicana glucose transporter 2. Activity is measured by DNA content using SYBR green in vitro.

Solute carrier family 2, facilitated glucose transporter member 1 (Homo sapiens), sequence (P11166 whole entry): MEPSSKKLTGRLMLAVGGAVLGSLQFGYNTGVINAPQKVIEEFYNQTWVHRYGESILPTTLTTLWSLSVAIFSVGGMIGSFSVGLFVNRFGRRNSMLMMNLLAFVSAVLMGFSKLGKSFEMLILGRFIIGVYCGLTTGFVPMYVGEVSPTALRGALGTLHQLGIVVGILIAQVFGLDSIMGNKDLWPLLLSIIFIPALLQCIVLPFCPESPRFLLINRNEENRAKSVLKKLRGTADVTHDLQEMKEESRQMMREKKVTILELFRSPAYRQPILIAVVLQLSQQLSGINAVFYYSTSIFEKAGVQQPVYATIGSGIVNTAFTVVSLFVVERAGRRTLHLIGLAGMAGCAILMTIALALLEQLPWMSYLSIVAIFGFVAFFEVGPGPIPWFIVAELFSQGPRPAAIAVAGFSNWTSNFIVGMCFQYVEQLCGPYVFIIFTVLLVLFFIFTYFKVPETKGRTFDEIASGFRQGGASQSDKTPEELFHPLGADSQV

Regarding `CC(=O)Nc1ccc(OCCN(CC(C)C)c2ccc(C(F)(F)F)c(C#N)c2)c(Cl)c1`, the inhibition in assay [1] is 6.51%; in assay [2] it was 10.4%; in assay [3], 8.7%.
`COc1ccc2nccc([C@@H](O)CN3CCC(NCc4cn5cc(F)ccc5n4)CC3)c2c1`: the inhibition in assay [1] was 2.06%; in assay [2], 2.19%; in assay [3] it was -0.13%.
On to `O=C1NC(=O)C(c2ccc(Cl)cc2)=C1Nc1cccc(S(=O)(=O)C(F)(F)F)c1`, for which the inhibition stood at 1.37% in assay [1], 0.65% in assay [2] and 1.48% in assay [3].
As for `COc1ccc(Nc2nc(NC3CCCC3)cc(-c3ccc(OC)cc3)n2)cc1`, the inhibition in assay [1] is -0.76%; in assay [2] it was 0.56%; in assay [3], -0.75%.
As to `Cc1ccc(NC(=O)c2cn(-c3ccccc3)nc2-c2ccc(F)cc2)cc1[N+](=O)[O-]`, the inhibition in assay [1] is 4.38%; in assay [2] it was 3.28%; in assay [3], 1.86%.
The like results for `CC(C)(C)c1ccc(OC(=O)c2ccc(NC(=O)N[C@@H](Cc3ccc(O)cc3)C(=O)NC3CCN(Cc4ccc(O)cc4)C3)cc2)cc1` (stereo partly drawn) were, in that order, 9.86%, 4% and 9.56%.
`COc1cccc(C(=O)C2CC2CN(C)CC(O)c2cc(C)c(OC)cc2C)c1` (stereo not drawn): the inhibition is 1.05% in assay [1], -1.24% in assay [2] and 0.15% in assay [3].
With `COc1ccc(Cc2c(Cl)nc3nc(N)nc(N)c3c2C)c(OC)c1OC`, the inhibition in assay [1] is 5.35%; in assay [2] it was 12.4%; in assay [3] it was 5.26%.
The matching figures for `CCCCCCCCc1c(C)nc(C)c(C#N)c1O`: 5.8%, 6.51% and 5.78%.
With `COc1ccc(-c2ncnc(C(F)(F)F)c2-c2ccc(Cl)cc2)c(O)c1`, the inhibition amounted to 3.19% in assay [1], 3.07% in assay [2] and 2.96% in assay [3].
For the compound `CCN(CCCN1CCCCC1)c1cc(C)nc(Nc2ccc(C(F)(F)F)cc2)n1`, the results for the inhibition in assay [1], in assay [2] and in assay [3] were 3.6%, 3.63% and 3.9%, respectively.
With `CN(CCN1CCCC1)c1nc2cc(-n3cnc4cc(-c5ccc(Cl)cc5)sc4c3=O)ccc2[nH]1`, the inhibition stood at 0.93% in assay [1], 0.75% in assay [2] and 1.45% in assay [3].
The matching figures for `c1ccc2c(c1)CN(CC1CC1)CC1(CCN(Cc3c[nH]c4cnccc34)CC1)O2`: -0.99%, 0.39% and 0.54%.
Consider `O=C(NCCN1CCOCC1)c1ccc(N2CCC(Oc3ccc4ccccc4c3)CC2)nc1`, for which the inhibition in assay [1] stood at 7.02%; in assay [2], 6.04%; in assay [3], 6.12%.
With `Cc1cccc2[nH]cc(C3CCN(CCC4CCN(C(=O)/C=C/c5ccc(Cl)c(Cl)c5)CC4)CC3)c12`, the results for the inhibition in assay [1], in assay [2] and in assay [3] were 1.19%, -2.11% and 2.11%, respectively.
The like results for `Cn1c(N)cc(-c2cccc(I)c2)c2c(=O)nc(N)nc1-2` were, in that order, 4.12%, 4.5% and 2.89%.
